Compound activity deposited in PubChem BioAssay by National Center for Advancing Translational Sciences (NCATS).
Pf growth 48h: P. falciparum growth inhibition at 48 hours (one generation); P. falciparum luciferase growth in erythrocytes, 48 h; Potency, µM (highest dose often 28.7 µM), most hits filed as inhibitors; hit rate 5.9% among 310,000
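A one-generation exposure of luciferase-tagged malaria parasites in RPMI 1640/Albumax erythrocyte culture, 37 C and 5% CO2. Inhibition is inferred from decreased luminescence after adding detection reagent.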
HCMV inh: blocks human cytomegalovirus replication; AID 1259415; activity change, negative = inhibition, % at 57.5 µM; HFF cells, HCMV-luciferase reporter, 72 h; active compounds read low; hit rate 4.5% among 410,000; in the data active means activity change below about -60%; inconclusive means no clear call, values can overlap the other calls; inactive means above about -39%
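Inhibition of viral replication was scored as loss of reporter luminescence in HFFs infected with HCMV-luciferase (MOI 1 PFU/cell) for 72 h; compounds tested at 2 doses, normalized to buffer and Salinomycin controls.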
Sm TGR inh: S. mansoni TGR enzyme inhibition. Q962Y6. purified TGR, DTNB reduction, TNB absorbance 405 nm. Potency, µM (top dose mostly 114 µM), most hits filed as inhibitors. hit rate 3% among 360,000. AID 485364; further: nearly all actives have a fitted effect of over 60% in size
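First, TGR (20 nM dispensed) and NADPH were mixed with compound. Second, a 15 min room-temperature incubation followed. Third, further NADPH and then DTNB were added to start the reaction. Finally, TNB absorbance was monitored kinetically.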
SARS PLpro yeast: blocks SARS-CoV papain-like protease in a yeast assay; S. cerevisiae expressing SARS-CoV PLpro, growth rescue; AID 485353; Potency, µM (highest dose often 32.9 µM), usual class: activators; hit rate 0.19% among 330,000; calls by dose curve; further: nearly all actives have a fitted effect of over 55% in size
HCV inh: blocks hepatitis C virus. hit rate 3.4% among 340,000. Potency, µM (doses to about 41.8 µM), hits mostly inhibitors. Huh7.5.1 HCVcc-Cre infection, luciferase reporter, 44 h. AID 651820
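Compounds are dispensed onto cells plated 4 h earlier at 1,000 per well, with HCVcc-Cre virus (about 0.5 moi) added next. Following 44 h of culture, luminescent signal is measured for 15 sec after 15 min with substrate at room temperature.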
Pf growth 96h: P. falciparum growth inhibition at 96 hour, primary screen for plastid delayed-death inhibitors. P. falciparum luciferase reporter growth, 96 h. Potency, µM (doses to about 28.7 µM), hits mostly inhibitors. hit rate 6.9% among 320,000
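Plates of compound plus infected erythrocytes (2% hematocrit, 0.05% parasitemia final) incubate 96 hours, 37 C, 5% CO2. Detection reagent added; reduced luminescence from the parasites' luciferase reporter flags inhibition.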
A number is an active result; i = inactive; ? = inconclusive; nt = not tested or not shown; + = active, no number; ! = a repeat was not active. Shown are actives, neighbours in structure and some others; about 15% of the full set was active somewhere. Unless noted, the call rests on the fitted dose curve; in most records, active means well fitted curve in the direction sought with a large enough effect; inconclusive means small, poorly fitted or top-dose-only effect, or another doubt; inactive means no such curve, though single readings can be large; an effect the other way counts as inactive or inconclusive.

SMILES	Pf growth 48h	HCMV inh	Sm TGR inh	SARS PLpro yeast	HCV inh	Pf growth 96h
Nc1ccc2nc(C3CCCCC3)[nH]c2c1	i	i	i	i	i	i
CC(=O)c1ccc(NC(=O)CN2CCN(S(=O)(=O)c3ccc4ccccc4c3)CC2)cc1	?	i	i	i	?	i
Cn1c(Br)nc2c1c(=O)n(Cc1ccccc1)c(=O)n2C	i	i	i	i	i	i
COc1ccc(CCNc2nc(-c3ccncc3)cs2)cc1OC	i	i	i	i	i	?
Cc1ccc2cc(CN(CC3CCCO3)S(=O)(=O)c3ccccc3)c3nnnn3c2c1 (stereo not drawn)	?	i	i	i	?	i
O=C(CC1N=C2c3ccccc3N=C(SCC(=O)Nc3cccc(Cl)c3)N2C1=O)NCc1cccs1 (stereo not drawn)	nt	i	i	nt	nt	nt
Cc1ccc(/C=N/N(C)C2=NS(=O)(=O)c3ccccc32)o1	i	nt	i	i	nt	?
COc1ccc(CCNc2ncnc3c2[nH]c2cc(OC)c(OC)cc23)cc1OC	?	i	i	i	i	1.9µM
CCN(C(=O)COc1cc(=O)n(C)c2ccccc12)c1cccc(Cl)c1	?	-90	i	i	i	?
CCc1ccc(C(=O)NNc2ccccc2F)cc1	i	?	i	i	i	i
Cc1ncc(CN2CCCC(C(=O)Nc3ccc(-c4cccc(F)c4)cc3)C2)n1C (stereo not drawn)	15µM	i	i	i	3.5µM	i
CCn1cc(/C=C(\NC(=O)c2ccc(OC)c(OC)c2)C(=O)NCCCn2ccnc2)c2ccccc21	nt	i	i	nt	nt	nt
CCCCC(=O)NC(c1ccccc1OC)c1ccc2cccnc2c1O (stereo not drawn)	1.9µM	+	i	?	2.2µM	2.1µM
O=C(Nc1ccccc1C(=O)OCc1cc(=O)n2nc(C3CC3)sc2n1)c1cccc(F)c1	nt	i	i	nt	nt	nt
CC1(C)CC(CCNC(=O)c2ccco2)CC(C)(C)N1	i	i	i	i	i	nt
c1ccc2c(c1)Cn1nnnc1-2	i	i	i	i	i	4.1µM
NS(=O)(=O)c1cccc(C(=O)OCC(=O)NC2CCCc3ccccc32)c1 (stereo not drawn)	nt	i	nt	i	i	nt
C=CCn1c(SCC(=O)NCC2CCCO2)nc2scc(-c3ccc(OC)cc3)c2c1=O (stereo not drawn)	i	i	i	i	nt	5.22µM
O=C(N/N=C\C=C\c1ccco1)C1COc2ccccc2O1 (stereo not drawn)	i	i	3.2µM	i	i	i
COC(=O)C1=CN(c2cccc(OCc3ccccc3)c2)C(N)=C(C#N)C1c1cccc(F)c1 (stereo not drawn)	nt	i	nt	nt	nt	nt
C(=C\c1ccco1)/c1nc2ccccc2[nH]1	i	?	3.2µM	i	i	i
COc1ccccc1C(CC(=O)c1ccccc1)CC(=O)c1ccccc1	?	-77	i	i	?	i
CC1CN(C(=O)CSc2nnc(-c3cccs3)n2N)CC(C)O1 (stereo not drawn)	i	i	i	i	i	i
CC(=O)Nc1c(C(=O)N2CCCCCC2)cnn1-c1ccccc1Cl	i	i	i	i	i	i
FC(F)(F)c1cc(CCN2CCNC[C@@H]2Cc2ccccc2)cc(C(F)(F)F)c1	nt	-64	nt	nt	i	nt
SMILES	Pf growth 48h	HCMV inh	Sm TGR inh	SARS PLpro yeast	HCV inh	Pf growth 96h
COc1ccc(NC(=O)C2CCN(S(=O)(=O)c3ccc(Cl)c(C(F)(F)F)c3)CC2)cn1	nt	i	nt	nt	nt	nt
Cc1ccccc1NC(=S)NC(NC(=O)c1ccccc1C)C(Cl)(Cl)Cl (stereo not drawn)	?	?	i	i	?	2.6µM
O=C(CSc1nc2[nH]ncc2c(=O)[nH]1)Nc1ccccc1	i	i	i	i	i	i
CCC(=O)N1CC(=O)N2[C@H](C1)[C@@H](c1ccc(Br)cc1)[C@@H]2CO	nt	i	nt	nt	nt	nt
O=S(=O)(c1ccccc1)N1N=C(c2cccs2)CC1c1ccc(F)cc1 (stereo not drawn)	?	?	i	i	?	9.3µM
Cn1nccc1C(=O)N1CCN(S(=O)(=O)c2ccc(Br)s2)CC1	i	i	i	i	i	i
CCCN(CCC)CCCNC(=O)c1cn(CC)c2ccc(S(=O)(=O)N(C)C3CCCCC3)cc2c1=O	9.3µM	-82!	i	i	?	10µM
CCc1ccc(Sc2cc(C(=O)O)c3ccccc3n2)cc1	nt	i	i	nt	nt	nt
COc1cc2ccc(C(=O)O)cc2cc1OC	nt	i	nt	nt	nt	nt
COc1ccc(-c2nn(-c3ccccc3)cc2/C=C/C(=O)NCCCn2ccnc2)cc1OC	12µM	i	i	i	i	10µM
CNC(=O)COC(=O)c1ccc(NC(=O)CC#N)cc1	i	-101	i	i	i	nt
CCOC(=O)C1=C(NC(=S)NC(=O)c2ccccc2)c2ccccc2CC1(C)CC (stereo not drawn)	i	?	i	i	?	?
CCCn1c(SCc2ccccc2)nc2c1c(=O)[nH]c(=O)n2C	i	i	i	i	i	nt
N#CC1=C(SCC(=O)c2ccc(Br)cc2)NC2=C(C(=O)CCC2)C1c1ccco1 (stereo not drawn)	?	i	i	i	4.5µM	nt
CCc1cccc(NC(=O)CN(c2ccc(C)cc2)S(=O)(=O)c2cccs2)c1	nt	?	i	nt	nt	nt
O=C(Nc1ccc(S(=O)(=O)Nc2ccc(Cl)cc2)cc1)C1CCCO1 (stereo not drawn)	i	i	i	i	22µM	nt
COc1ccc(CCNc2nc(-c3ccc(O)cc3)cs2)cc1OC	?	?	i	i	?	10.4µM
O=C(NCCc1ccccc1)c1ccc(CS(=O)(=O)c2ccc(Br)cc2)o1	i	?	?	i	i	4.1µM
CCOc1ccc(-n2c(=O)c3sc4ccccc4c3n(Cc3cccc(C)c3)c2=O)cc1	nt	i	i	nt	nt	nt
CCOC(=O)c1cc(-c2ccc(OC)cc2)n(CCC(=O)NCc2ccccc2OC)c1C	nt	i	i	nt	nt	nt
N#CCC(=O)Nc1ccc(C(=O)OCC(=O)NCc2ccc3c(c2)OCO3)cc1	8.3µM	i	i	i	i	?
COC1=CC(=O)OC(c2ccc(C(F)(F)F)cc2)C1 (stereo not drawn)	nt	i	nt	nt	nt	nt
Cc1ccc(C(=O)NCc2ccccn2)cc1NC1=NC2CS(=O)(=O)CC2S1 (stereo not drawn)	i	i	i	i	i	i
COc1ccc(CN2CCCC(C(=O)c3cccc(OC(C)C)c3)C2)cc1Cn1cccn1 (stereo not drawn)	9.3µM	i	i	i	11µM	i
CCOC(=O)C1(c2ccccc2)CCN(CCC(C#N)(c2ccccc2)c2ccccc2)CC1	1.9µM	-86	nt	nt	i	1.9µM
